Measurements reported in the supplement of paper PMC6992640.

System: WHIM2 (cells of a triple-negative basal-like breast cancer xenograft)
Assay: cell viability of combination (% of vehicle); higher = less cytotoxic
Conditions: 1 µM; 72 h; partner dose: 10 nM
Description: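 PDX cells were treated for 72 h with each drug at 1 µM plus afatinib (10 nM; 1 µM for WHIM30). Luciferase viability is expressed as percent of vehicle.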

| Structure (SMILES) | cell viability of combination |
| --- | --- |
| Cc1cc(C(C#N)c2ccc(Cl)cc2)c(Cl)cc1NC(=O)c1cc(I)cc(I)c1O (stereo not given) [Closantel] + CN(C)C/C=C/C(=O)Nc1cc2c(Nc3ccc(F)c(Cl)c3)ncnc2cc1O[C@H]1CCOC1 [Afatinib] | 47 |
| CCCCCCCCCCCCCCCC[n+]1ccccc1.[Cl-] [Cetylpyridinium Chloride] + CN(C)C/C=C/C(=O)Nc1cc2c(Nc3ccc(F)c(Cl)c3)ncnc2cc1O[C@H]1CCOC1 [Afatinib] | 32.2 |
| Cc1cc(C(C#N)c2ccc(Cl)cc2)c(Cl)cc1NC(=O)c1cc(I)cc(I)c1[O-].[Na+] (stereo not given) [Closantel Sodium] + CN(C)C/C=C/C(=O)Nc1cc2c(Nc3ccc(F)c(Cl)c3)ncnc2cc1O[C@H]1CCOC1 [Afatinib] | 49.1 |
| CCCCCCCCCCCC[N+](C)(C)CCOc1ccccc1.[Br-] [Domiphen Bromide] + CN(C)C/C=C/C(=O)Nc1cc2c(Nc3ccc(F)c(Cl)c3)ncnc2cc1O[C@H]1CCOC1 [Afatinib] | 41.6 |
| CCCCCCCCCCCCCCCC[N+](C)(C)C.[Br-] [Cetrimonium Bromide (CTAB)] + CN(C)C/C=C/C(=O)Nc1cc2c(Nc3ccc(F)c(Cl)c3)ncnc2cc1O[C@H]1CCOC1 [Afatinib] | 38 |
